Source: PubChem BioAssay AID504332 (National Center for Advancing Translational Sciences (NCATS), 2011)
“And” between values parts separate entries of the source, which are not always exact repeats. Identical values can stand only once. The campaign covered roughly 350,000 compounds. About 31,000 (8.9%) were called active. Roughly 15% stayed inconclusive and do not appear here. The sample holds actives, similar compounds and a random draw of the others, so the mix is not that of the screen. Calls follow the shape of the dose curve; as a rule, active = well fitted inhibition curve with a large enough effect; inconclusive = small, poorly fitted or top-dose-only effect; inactive = no such curve, though single readings can be large or run the other way.

target: Histone-lysine N-methyltransferase EHMT2 (Homo sapiens) (UniProt Q96KQ7); assay: qHTS Assay for Inhibitors of Histone Lysine Methyltransferase G9a; settings: G9a H3K9 monomethylation, AlphaScreen, 2 h; series mostly up to 59 µM; also: nearly all actives have a fitted effect of over 75% in size
Summary of the method: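 Step 1: enzyme (final 20 nM) with compound, 15 min RT. Step 2: substrate peptide 500 nM and SAM 20 uM, 2 h RT. Step 3: anti-H3K9me1 antibody and AlphaScreen beads, 10 min, then plate read.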
% is scaled to controls: 0 for no effect and ±100 for the full control effect; potency is read from the fitted curve at half-maximal effect.

Histone-lysine N-methyltransferase EHMT2 (Homo sapiens), sequence (Q96KQ7 913-1193 limits assumed): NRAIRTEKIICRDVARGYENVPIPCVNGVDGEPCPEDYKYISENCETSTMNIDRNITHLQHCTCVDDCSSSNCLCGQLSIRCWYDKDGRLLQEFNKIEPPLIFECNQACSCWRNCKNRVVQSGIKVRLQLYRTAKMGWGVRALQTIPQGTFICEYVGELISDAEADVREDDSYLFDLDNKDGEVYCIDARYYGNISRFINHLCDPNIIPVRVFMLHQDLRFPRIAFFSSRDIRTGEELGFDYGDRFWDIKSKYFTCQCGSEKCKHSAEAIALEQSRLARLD

Potency, inactive:
CCNC(=S)N(CCN(CC)CC)Cc1cc2cc3c(cc2[nH]c1=O)OCO3
COc1cc([N+](=O)[O-])ccc1NC(=O)CN1CCCC1
CC(C)c1ccc(NC(=O)c2ccc3c(O)c(S(=O)(=O)c4ccccc4)c(=O)[nH]c3c2)cc1
O=C(CNC(=O)C(c1ccccc1)c1ccccc1)N/N=C\c1ccc2c(c1)OCO2
Cc1ccc(C)c(N2CCN(C(=O)C3CCC(CNS(=O)(=O)c4cccs4)CC3)CC2)c1 (configuration not stated)
COc1cc(NC(=O)CN2CCN(S(=O)(=O)c3ccc(Br)cc3)CC2)cc(OC)c1
CC1CN(C(=O)c2ccccc2NS(=O)(=O)c2cccc([N+](=O)[O-])c2)CC(C)O1 (configuration not stated)
COC(=O)c1ccc(/C=N\n2c(C)nnc2C)cc1
COc1cccc(C(=O)N(Cc2cccc(Cl)c2)Cc2ccco2)c1
Cc1ccc(Nc2c(-c3ccc(C)s3)nc3ccccn23)cc1
CCOC(=O)CSc1nnc(-c2ccco2)n1C
COC(=O)c1cnc(N2CCN(c3ccccc3OC)CC2)c2ccccc12
Cc1nnc(SCc2cc(=O)c3cc(F)ccc3[nH]2)n1C
O=C(Nc1cccc(C(F)(F)F)c1)c1cnccn1
CCCCN(C1CCS(=O)(=O)C1)S(=O)(=O)c1ccc(C(C)C)cc1 (configuration not stated)
COc1cc(OC)cc(C(=O)NNC(=O)CCOc2ccccc2OC)c1
CC(C)c1ccccc1OCC(O)CN(CC(O)COc1cccc2ccccc12)C(C)C (configuration not stated)
CCOc1ccc(C(CC(=O)O)NC(=O)Cc2ccccc2)cc1OC (configuration not stated)
O=C(Nc1ccc(F)c([N+](=O)[O-])c1)C1CC(=O)N(Cc2ccccc2)C1 (configuration not stated)
COc1ccc(N(C(=O)c2cccnc2)S(=O)(=O)c2ccc(OC)c(OC)c2)cc1
O=C(Cn1c(=O)n(-c2ccc(F)cc2)c(=O)c2sccc21)Nc1cccc(C(F)(F)F)c1
Cc1ccc(CN2C(=O)SC(Nc3ccccc3)C2=O)cc1 (configuration not stated)
CN(C)CCN(Cc1ccccc1)S(=O)(=O)c1csc(C(N)=O)c1
Cc1ccc(-c2csc(NC3OC(=O)c4ccccc43)n2)cc1 (configuration not stated)
COc1cc(Cl)c(S(=O)(=O)n2cnc(C)c2)cc1Cl
Cc1cc(C)c2oc(C(=O)Nc3ccc(S(=O)(=O)N(C)c4ccccc4)cc3)cc(=O)c2c1
CC(=O)c1c(C)[nH]c(C(=O)OCC(=O)Nc2cc(S(=O)(=O)N3CCCCC3)ccc2C)c1C
CCc1ccc(NC(=O)c2cc3c(=O)n(Cc4cccnc4)ccc3nc2C)cc1
Cc1ccc(CSCC(=O)N(C)CC(=O)Nc2cccc(F)c2)cc1
COC(=O)c1ccccc1NC(=O)C(Cc1ccccc1)N1Cc2ccccc2C1=O (configuration not stated)
COc1ccc(OCC(=O)N2CCN(C(=O)COc3ccccc3)CC2)cc1
O=C(N/N=C/c1ccoc1)c1ccc(Cl)cc1Cl
CC1CCN(CCC(=O)Nc2ccccc2)CC1
CCc1cccc(C)c1NC(=O)COC(=O)CC1CCCC1
COc1cc(Cl)ccc1Nc1ncc(C(=O)N2CCN(c3ccccc3OC)CC2)c2ccccc12
Cc1ccccc1OCC(=O)NNC(=O)c1ccc(-n2cncn2)c([N+](=O)[O-])c1
O=C(NCc1ccc2c(c1)OCO2)c1c(O)nc2sccn2c1=O
CN1C(=O)c2[nH]nc(-c3ccc(F)cc3)c2C1c1ccccn1 (configuration not stated)
O=C(CN1CCCCC1)Nc1ccccc1C(=O)NC1CC1

Potency, active:
CN(C)/C=C1\C=C(c2ccccc2)OC1=O 39.8 µM
CN(C)c1nc(=Nc2cccc(Cl)c2)ss1 6.31 µM
COC(=O)c1c(NC(=O)COc2ccc(Cl)cc2Cl)sc2c1CC(C)(C)NC2(C)C 31.6 µM
Cc1cc(OCCCN2CCN(Cc3ccccc3)CC2)ccc1[N+](=O)[O-] 8.91 µM
COc1cc(/C=C(\C#N)c2nc3ccccc3[nH]2)ccc1O 39.8 µM
CC(C)C(C)(C#N)NC(=O)CSc1nc2scc(-c3ccccc3)c2c(=O)[nH]1 (configuration not stated) 28.2 µM
c1ccc2cc(OCCN3CCCC3)ccc2c1 12.6 µM
Cc1ccccc1C(OCCN(C)C)C1CCCCC1 (configuration not stated) 3.16 µM
COC(=O)c1cc(C(=O)OC)cc(N2C(=O)CC(N3CCN(c4ccccc4)CC3)C2=O)c1 (configuration not stated) 15.8 µM
CCCOc1ccccc1-c1nc(SCCC(=O)O)n[nH]1 11.2 µM
Cc1ccccc1-n1nc(C)c2c1N=C1C(Cl)=CC(Cl)=CN1C2c1ccc(C(=O)O)cc1 (configuration not stated) 25.1 µM
O=c1c2ccccc2cnn1Cc1n[nH]c(=S)n1-c1ccccc1F 31.6 µM
O=C(Nc1nnc(-c2ccccc2)o1)c1cc(-c2cccs2)nc2ccccc12 39.8 µM

activity, negative = inhibition, inactive:
O=c1[nH]c(=O)c2nc3ccccc3nc2[nH]1 -3.42% [at 12.7 µM] and 46.4% [at 12.7 µM]
CNS(=O)(=O)c1cccc(C(=O)NC2CCCc3ccccc32)c1 (configuration not stated) -3.96% [at 102 µM]
Cc1nn(CC(=O)Nc2nc3ccccc3s2)c(C)c1[N+](=O)[O-] 11.1% [at 0.501 µM]
COc1ccc(CC(=O)N/N=C/c2cc([N+](=O)[O-])cc(Br)c2O)cc1 -16.6% [at 102 µM]
Cc1cccc(OCC(O)Cn2c(N3CCCCC3)nc3c2c(=O)[nH]c(=O)n3C)c1 (configuration not stated) 14.4% [at 102 µM]
O=C(OCC(=O)N1CCCC1=O)c1cc(S(=O)(=O)N2CCOCC2)ccc1Cl -46.3% [at 102 µM]
N#Cc1cccc(CSc2ncnc(N)n2)c1 -30.5% [at 2.33 µM]
CN(C)S(=O)(=O)c1cc(C(=O)Nc2ccn(C)n2)c(Cl)cc1Cl 19.1% [at 12.7 µM]
COc1cccc(NC(=O)C2C(c3ccccc3)C2(Cl)Cl)c1 (configuration not stated) 0.796% [at 0.501 µM]
CC(=O)NS(=O)(=O)c1ccc2c(c1)Cc1cc(S(=O)(=O)NC(C)=O)ccc1-2 -3.76% [at 0.501 µM]
